The results in this text go back to paper PMC7862700, “An all-to-all approach to the identification of sequence-specific readers for epigenetic DNA modifications on cytosine”.

Experiment in all cases: DAPPL (digital affinity profiling via proximity ligation, sequencing); 10 mM Tris-HCl pH 7.5, 50 mM NaCl, 1 mM DTT, 4% glycerol, room temperature, 30 min; GST-TFs on glutathione beads, 16-mer random dsDNA library, 0.1% formaldehyde crosslink after washing; high values mean tight binding
One experiment addresses T1, FLI1 (Homo sapiens, UniProt Q01543 1-452).
T1 sequence: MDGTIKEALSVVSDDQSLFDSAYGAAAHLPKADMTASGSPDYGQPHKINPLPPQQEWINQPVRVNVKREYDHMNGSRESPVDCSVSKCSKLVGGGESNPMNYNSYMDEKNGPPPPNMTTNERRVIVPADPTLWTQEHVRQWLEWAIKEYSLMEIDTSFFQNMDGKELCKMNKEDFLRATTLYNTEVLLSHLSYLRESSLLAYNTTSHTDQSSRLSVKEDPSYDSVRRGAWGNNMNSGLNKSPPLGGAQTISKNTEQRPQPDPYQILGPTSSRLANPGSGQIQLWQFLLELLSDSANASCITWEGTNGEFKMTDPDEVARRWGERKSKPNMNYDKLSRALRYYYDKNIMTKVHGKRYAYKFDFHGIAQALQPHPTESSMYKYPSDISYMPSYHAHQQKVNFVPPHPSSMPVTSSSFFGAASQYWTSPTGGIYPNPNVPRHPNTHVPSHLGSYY
Conditions: protein: recombinant; tags: N-terminal GST; dsDNA, one strand shown. Put shortly:
(§1)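 In yeast, human transcription factors were expressed with a GST fusion, then pulled down on glutathione beads and given DNA barcodes. Pooled with a tag-only sample, they were exposed to 200 nmole of a 16-mer random double-stranded DNA library (Tris/NaCl/DTT/glycerol buffer, room temperature, 30 min), washed, crosslinked with 0.1% formaldehyde, proximity-ligated using BsaI/T4 ligase for 1 h at 37 °C, PCR-amplified and read on an Illumina NextSeq500. Each hexamer's frequency of reads for a factor, divided by the matching frequency for the tag-only sample, gives the binding signal.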

The next experiment has as its target T2, ELK1 (Homo sapiens, UniProt P19419 1-428).
T2 sequence: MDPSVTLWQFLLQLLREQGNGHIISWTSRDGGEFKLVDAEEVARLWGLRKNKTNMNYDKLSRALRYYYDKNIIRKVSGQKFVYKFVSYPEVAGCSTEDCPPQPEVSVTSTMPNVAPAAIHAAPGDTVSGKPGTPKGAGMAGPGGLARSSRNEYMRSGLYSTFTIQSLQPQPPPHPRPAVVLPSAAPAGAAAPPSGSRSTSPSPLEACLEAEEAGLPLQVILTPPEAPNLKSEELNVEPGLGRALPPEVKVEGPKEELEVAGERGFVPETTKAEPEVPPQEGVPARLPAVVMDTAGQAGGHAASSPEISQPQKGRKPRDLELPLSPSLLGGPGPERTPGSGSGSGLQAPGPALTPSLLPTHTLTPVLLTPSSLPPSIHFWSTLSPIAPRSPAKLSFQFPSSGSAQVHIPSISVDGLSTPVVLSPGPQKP
Conditions: protein: recombinant; tags: N-terminal GST; dsDNA, one strand shown. Put shortly:
as §1

For a further experiment, the target named is T3, GABPA (Homo sapiens, UniProt Q06546 1-454).
T3 sequence: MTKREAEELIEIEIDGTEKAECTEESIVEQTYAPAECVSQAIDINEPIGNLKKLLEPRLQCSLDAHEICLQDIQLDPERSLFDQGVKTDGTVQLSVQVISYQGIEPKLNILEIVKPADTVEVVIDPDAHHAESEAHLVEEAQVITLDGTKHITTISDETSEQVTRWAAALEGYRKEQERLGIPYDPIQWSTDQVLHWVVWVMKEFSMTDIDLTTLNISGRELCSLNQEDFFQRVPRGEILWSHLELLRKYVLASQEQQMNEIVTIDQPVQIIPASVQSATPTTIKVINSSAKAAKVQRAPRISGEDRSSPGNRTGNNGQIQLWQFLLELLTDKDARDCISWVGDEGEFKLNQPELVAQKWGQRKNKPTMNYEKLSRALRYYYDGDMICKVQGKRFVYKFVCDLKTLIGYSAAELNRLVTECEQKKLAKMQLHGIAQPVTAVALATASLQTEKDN
Conditions: protein: recombinant; tags: N-terminal GST; dsDNA, one strand shown. In short, it runs like this:
as §1

The target of another experiment is T4, ERG (Homo sapiens, UniProt P11308 1-479).
T4 sequence: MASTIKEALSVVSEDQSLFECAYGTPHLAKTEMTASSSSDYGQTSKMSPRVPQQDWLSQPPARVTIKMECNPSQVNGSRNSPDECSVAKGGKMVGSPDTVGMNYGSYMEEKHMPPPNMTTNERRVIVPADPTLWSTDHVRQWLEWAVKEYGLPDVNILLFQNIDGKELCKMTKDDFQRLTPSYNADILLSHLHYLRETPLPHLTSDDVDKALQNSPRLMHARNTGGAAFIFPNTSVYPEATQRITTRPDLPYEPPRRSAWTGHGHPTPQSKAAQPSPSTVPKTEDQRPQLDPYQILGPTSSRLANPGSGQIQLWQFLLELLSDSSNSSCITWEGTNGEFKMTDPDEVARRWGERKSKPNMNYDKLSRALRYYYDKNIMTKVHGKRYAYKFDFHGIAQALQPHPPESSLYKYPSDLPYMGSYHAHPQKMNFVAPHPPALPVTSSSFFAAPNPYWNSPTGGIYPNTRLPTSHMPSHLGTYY
The following applies: protein: recombinant; tags: N-terminal GST; dsDNA, one strand shown. In short, it runs like this:
as §1

The target in the next experiment is ELF1 (Homo sapiens, UniProt P32519 1-619). The following applies: protein: recombinant; tags: N-terminal GST; dsDNA, one strand shown. In short, it runs like this:
as §1

In a further experiment the target is T5, EHF (Homo sapiens, UniProt Q9NZC4 1-300).
T5 sequence: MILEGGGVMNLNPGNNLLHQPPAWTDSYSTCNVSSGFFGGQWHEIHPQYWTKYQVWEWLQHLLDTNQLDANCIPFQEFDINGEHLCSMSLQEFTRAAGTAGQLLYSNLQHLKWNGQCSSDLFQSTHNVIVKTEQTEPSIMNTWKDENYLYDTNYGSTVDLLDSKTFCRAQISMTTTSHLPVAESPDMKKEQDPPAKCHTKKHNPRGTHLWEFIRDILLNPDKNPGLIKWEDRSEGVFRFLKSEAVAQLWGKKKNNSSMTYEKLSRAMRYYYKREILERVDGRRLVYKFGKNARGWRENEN
Conditions: protein: recombinant; tags: N-terminal GST; dsDNA, one strand shown. In short, it runs like this: as §1

The next experiment addresses SPI1 (Homo sapiens, UniProt P17947 1-270). Conditions: protein: recombinant; tags: N-terminal GST; dsDNA, one strand shown. In short, it runs like this: as §1
Another experiment concerns the target SPIB (Homo sapiens, UniProt Q01892 1-262). Conditions: protein: recombinant; tags: N-terminal GST; dsDNA, one strand shown. In short, it runs like this: as §1
Another experiment concerns the target T6, ELK3 (Homo sapiens, UniProt P41970 1-407).
T6 sequence: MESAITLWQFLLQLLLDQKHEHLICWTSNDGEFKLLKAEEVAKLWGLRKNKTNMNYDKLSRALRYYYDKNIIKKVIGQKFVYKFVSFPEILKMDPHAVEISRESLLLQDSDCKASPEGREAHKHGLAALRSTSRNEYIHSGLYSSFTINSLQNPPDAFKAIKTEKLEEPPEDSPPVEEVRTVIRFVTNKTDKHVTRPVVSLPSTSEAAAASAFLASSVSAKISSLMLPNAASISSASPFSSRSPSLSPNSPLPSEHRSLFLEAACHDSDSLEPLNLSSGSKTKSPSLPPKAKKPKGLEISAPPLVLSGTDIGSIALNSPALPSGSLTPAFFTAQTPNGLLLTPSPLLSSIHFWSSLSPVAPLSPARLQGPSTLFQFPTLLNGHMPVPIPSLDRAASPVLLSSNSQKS
Conditions: protein: recombinant; tags: N-terminal GST; dsDNA, one strand shown. In short, it runs like this:
as §1

For another experiment, the target named is T7, FEV (Homo sapiens, UniProt Q99581 1-238).
T7 sequence: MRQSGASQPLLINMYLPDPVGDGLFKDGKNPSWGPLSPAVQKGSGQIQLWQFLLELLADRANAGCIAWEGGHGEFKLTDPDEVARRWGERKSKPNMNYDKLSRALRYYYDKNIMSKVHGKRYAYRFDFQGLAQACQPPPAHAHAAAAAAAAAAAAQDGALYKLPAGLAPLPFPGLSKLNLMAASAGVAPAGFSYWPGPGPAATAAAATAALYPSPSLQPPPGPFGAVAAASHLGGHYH
Conditions: protein: recombinant; tags: N-terminal GST; dsDNA, one strand shown. Put shortly:
as §1

The target in another experiment is ETV5 (Homo sapiens, UniProt P41161 1-510). Conditions: protein: recombinant; tags: N-terminal GST; dsDNA, one strand shown. In short, it runs like this:
as §1

The target of another experiment is HSF1 (Homo sapiens, UniProt Q00613 1-529). Conditions: protein: recombinant; tags: N-terminal GST; chain copies: 3; dsDNA, one strand shown. Put shortly:
as §1

In a further experiment the target is T8, SPIC (Homo sapiens, UniProt Q8N5J4 1-248).
T8 sequence: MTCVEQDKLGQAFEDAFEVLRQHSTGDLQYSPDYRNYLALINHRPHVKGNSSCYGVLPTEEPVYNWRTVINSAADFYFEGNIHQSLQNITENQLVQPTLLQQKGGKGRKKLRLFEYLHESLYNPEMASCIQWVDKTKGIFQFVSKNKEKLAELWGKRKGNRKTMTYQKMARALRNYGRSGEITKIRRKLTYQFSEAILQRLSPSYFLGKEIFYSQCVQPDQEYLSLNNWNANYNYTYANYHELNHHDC
Conditions: protein: recombinant; tags: N-terminal GST; dsDNA, one strand shown. In short, it runs like this: as §1

The target in a further experiment is ELF4 (Homo sapiens, UniProt Q99607 1-663). The following applies: protein: recombinant; tags: N-terminal GST; dsDNA, one strand shown. In short, it runs like this: as §1
Chain of ELF4 (Q99607 whole entry): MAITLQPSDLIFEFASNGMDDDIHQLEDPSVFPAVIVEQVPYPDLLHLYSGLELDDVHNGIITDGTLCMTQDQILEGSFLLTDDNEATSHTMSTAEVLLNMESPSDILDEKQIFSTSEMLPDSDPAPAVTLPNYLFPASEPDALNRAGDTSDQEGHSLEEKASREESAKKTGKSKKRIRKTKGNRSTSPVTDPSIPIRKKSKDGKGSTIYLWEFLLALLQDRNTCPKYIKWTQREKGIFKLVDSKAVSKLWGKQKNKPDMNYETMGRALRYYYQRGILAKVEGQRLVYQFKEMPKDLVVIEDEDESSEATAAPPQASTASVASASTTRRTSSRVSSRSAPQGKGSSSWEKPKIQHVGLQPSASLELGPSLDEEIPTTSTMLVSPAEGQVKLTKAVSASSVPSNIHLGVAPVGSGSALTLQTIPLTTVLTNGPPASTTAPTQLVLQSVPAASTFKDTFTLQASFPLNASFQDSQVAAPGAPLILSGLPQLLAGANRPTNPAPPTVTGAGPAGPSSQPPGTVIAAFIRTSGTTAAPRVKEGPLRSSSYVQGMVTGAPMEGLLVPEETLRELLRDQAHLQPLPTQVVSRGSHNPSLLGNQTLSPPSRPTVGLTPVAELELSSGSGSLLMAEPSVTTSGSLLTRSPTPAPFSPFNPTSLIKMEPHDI
The target in the next experiment is T9, ELK4 (Homo sapiens, UniProt P28324-2 1-405).
T9 sequence: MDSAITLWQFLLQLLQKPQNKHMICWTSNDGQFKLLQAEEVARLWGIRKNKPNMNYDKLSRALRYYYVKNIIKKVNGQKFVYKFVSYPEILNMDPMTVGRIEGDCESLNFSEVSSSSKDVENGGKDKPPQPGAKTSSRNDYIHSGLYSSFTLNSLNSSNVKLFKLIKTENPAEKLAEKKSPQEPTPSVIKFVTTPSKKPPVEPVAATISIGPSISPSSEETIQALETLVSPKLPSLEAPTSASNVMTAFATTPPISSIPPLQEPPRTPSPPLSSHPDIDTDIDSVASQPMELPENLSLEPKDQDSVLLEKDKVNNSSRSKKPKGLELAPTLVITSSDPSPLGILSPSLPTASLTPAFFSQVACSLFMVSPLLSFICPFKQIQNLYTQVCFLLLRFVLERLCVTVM
Conditions: protein: recombinant; tags: N-terminal GST; dsDNA, one strand shown. Put shortly: as §1

In another experiment the target is T10, ETV2 (Homo sapiens, UniProt O00321 1-342).
T10 sequence: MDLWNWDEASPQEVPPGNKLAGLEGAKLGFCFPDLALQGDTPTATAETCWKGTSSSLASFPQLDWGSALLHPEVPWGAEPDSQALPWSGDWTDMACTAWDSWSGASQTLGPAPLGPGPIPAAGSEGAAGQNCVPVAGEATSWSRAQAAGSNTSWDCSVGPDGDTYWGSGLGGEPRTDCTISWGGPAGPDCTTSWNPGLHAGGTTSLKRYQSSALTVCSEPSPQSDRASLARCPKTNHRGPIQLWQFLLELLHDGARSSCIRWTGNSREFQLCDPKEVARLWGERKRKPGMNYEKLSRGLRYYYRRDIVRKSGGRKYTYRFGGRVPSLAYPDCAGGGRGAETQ
Conditions: protein: recombinant; tags: N-terminal GST; dsDNA, one strand shown. Put shortly:
as §1

The next experiment concerns the target T11, ELF3 (Homo sapiens, UniProt P78545 1-371).
T11 sequence: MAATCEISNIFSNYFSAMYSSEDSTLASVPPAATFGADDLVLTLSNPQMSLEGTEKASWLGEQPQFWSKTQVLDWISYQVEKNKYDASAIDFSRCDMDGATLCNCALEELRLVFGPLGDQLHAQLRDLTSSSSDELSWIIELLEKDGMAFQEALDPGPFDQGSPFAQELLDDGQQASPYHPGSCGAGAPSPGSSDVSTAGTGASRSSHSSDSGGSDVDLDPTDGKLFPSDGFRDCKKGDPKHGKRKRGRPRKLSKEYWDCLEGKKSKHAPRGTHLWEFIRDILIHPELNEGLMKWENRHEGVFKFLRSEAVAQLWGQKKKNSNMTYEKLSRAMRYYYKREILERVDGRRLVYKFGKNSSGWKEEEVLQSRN
Conditions: protein: recombinant; tags: N-terminal GST; dsDNA, one strand shown. Put shortly: as §1

A further experiment concerns the target CRX (Homo sapiens, UniProt O43186 1-299). The following applies: protein: recombinant; tags: N-terminal GST; dsDNA, one strand shown. In short, it runs like this: as §1
The target of the next experiment is ETV1 (Homo sapiens, UniProt P50549 1-477). The following applies: protein: recombinant; tags: N-terminal GST; dsDNA, one strand shown. In short, it runs like this: as §1
Chain of ETV1 (P50549 whole entry): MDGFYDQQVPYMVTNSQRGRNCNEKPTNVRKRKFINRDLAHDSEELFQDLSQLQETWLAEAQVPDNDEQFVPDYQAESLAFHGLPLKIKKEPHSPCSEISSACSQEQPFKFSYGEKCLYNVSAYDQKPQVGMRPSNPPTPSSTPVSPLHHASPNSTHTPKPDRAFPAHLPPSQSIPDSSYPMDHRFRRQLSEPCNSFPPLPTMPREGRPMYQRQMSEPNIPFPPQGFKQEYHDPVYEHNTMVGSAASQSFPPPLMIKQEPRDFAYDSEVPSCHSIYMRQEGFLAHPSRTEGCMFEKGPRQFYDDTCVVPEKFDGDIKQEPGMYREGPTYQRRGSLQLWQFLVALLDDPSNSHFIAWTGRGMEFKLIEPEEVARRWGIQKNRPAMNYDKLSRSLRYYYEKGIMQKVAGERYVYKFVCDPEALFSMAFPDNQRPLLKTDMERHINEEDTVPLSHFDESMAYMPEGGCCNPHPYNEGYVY

Chain of ETV5 (P41161 whole entry): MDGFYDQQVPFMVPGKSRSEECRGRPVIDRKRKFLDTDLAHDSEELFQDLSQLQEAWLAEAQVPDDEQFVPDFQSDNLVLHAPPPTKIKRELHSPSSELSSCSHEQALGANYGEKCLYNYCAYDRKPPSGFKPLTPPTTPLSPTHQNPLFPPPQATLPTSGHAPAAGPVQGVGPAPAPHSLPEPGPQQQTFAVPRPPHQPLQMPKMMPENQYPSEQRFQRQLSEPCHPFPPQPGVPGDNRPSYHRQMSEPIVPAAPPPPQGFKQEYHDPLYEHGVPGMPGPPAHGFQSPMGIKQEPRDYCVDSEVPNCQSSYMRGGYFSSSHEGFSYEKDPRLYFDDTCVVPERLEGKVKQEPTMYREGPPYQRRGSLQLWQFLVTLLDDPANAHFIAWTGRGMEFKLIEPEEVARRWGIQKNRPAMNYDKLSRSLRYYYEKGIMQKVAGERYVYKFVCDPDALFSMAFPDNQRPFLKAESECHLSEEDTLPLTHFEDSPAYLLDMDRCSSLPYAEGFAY
Chain of ELF1 (P32519 whole entry): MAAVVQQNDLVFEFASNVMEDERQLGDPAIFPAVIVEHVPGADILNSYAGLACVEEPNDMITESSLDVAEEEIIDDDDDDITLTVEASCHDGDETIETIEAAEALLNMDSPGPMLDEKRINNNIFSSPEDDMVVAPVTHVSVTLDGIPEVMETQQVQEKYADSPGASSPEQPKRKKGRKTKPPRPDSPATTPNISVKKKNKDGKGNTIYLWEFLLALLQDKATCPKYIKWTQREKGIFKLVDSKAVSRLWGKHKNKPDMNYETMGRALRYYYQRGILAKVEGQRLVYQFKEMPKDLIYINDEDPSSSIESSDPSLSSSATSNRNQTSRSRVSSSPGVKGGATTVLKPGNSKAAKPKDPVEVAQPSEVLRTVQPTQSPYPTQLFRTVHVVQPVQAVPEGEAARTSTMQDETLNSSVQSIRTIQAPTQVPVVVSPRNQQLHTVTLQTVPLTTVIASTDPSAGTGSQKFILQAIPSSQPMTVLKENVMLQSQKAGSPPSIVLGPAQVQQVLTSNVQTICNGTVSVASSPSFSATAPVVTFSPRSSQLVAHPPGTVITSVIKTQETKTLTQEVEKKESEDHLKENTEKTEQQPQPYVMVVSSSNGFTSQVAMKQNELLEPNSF
Chain of HSF1 (Q00613 whole entry): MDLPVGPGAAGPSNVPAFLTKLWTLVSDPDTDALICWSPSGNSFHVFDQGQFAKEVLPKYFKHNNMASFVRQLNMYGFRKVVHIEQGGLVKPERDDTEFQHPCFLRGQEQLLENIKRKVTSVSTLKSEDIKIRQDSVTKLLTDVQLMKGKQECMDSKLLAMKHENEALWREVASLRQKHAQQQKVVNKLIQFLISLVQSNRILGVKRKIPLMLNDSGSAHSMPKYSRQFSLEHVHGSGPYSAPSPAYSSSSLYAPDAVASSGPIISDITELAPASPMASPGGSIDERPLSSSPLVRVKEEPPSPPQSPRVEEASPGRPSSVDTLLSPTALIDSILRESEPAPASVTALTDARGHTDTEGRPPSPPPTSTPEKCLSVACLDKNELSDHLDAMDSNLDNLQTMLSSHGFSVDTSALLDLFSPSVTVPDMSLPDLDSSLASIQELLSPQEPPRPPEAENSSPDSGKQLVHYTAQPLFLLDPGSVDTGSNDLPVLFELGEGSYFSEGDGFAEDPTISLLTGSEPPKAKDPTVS
Chain of SPIB (Q01892 whole entry): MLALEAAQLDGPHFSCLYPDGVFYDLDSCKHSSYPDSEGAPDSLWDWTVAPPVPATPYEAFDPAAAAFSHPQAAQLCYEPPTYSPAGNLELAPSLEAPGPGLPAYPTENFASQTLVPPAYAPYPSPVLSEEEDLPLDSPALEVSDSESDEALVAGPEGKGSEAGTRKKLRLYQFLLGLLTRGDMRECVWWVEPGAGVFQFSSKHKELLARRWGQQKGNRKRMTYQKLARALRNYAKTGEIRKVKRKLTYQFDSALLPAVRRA
Chain of CRX (O43186 whole entry): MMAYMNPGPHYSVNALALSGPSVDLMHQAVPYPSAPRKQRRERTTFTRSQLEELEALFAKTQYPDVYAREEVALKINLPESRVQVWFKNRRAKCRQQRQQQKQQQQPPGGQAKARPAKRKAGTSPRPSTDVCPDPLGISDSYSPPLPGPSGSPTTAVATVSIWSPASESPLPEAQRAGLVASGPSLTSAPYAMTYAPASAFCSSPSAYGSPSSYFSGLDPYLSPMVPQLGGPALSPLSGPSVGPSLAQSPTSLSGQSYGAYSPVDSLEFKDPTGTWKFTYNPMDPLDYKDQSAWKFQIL

Regarding GATCCC, the binding signal is 1.16 fold enrichment (6-mer frequency, TF over GST control) with FLI1; 1.16 fold enrichment (6-mer frequency, TF over GST control) with ELK1; 1.15 fold enrichment (6-mer frequency, TF over GST control) with GABPA; 1.23 fold enrichment (6-mer frequency, TF over GST control) in the experiment with ERG; 1.27 fold enrichment (6-mer frequency, TF over GST control) with ELF1; 1.17 fold enrichment (6-mer frequency, TF over GST control) with EHF. Besides, the binding signal was 1.11 fold enrichment (6-mer frequency, TF over GST control) with SPI1; 1.17 fold enrichment (6-mer frequency, TF over GST control) with SPIB; 1.14 fold enrichment (6-mer frequency, TF over GST control) with ELK3; 1.18 fold enrichment (6-mer frequency, TF over GST control) with FEV; 1.13 fold enrichment (6-mer frequency, TF over GST control) in the experiment with ETV5; 1.22 fold enrichment (6-mer frequency, TF over GST control) in the experiment with HSF1. Further, the binding signal in the experiment with SPIC was 1.22 fold enrichment (6-mer frequency, TF over GST control); in the experiment with ELF4, 1.26 fold enrichment (6-mer frequency, TF over GST control); with ELK4, 1.2 fold enrichment (6-mer frequency, TF over GST control); in the experiment with ETV2, 1.23 fold enrichment (6-mer frequency, TF over GST control); with ELF3 it was 1.18 fold enrichment (6-mer frequency, TF over GST control); with CRX, 1.32 fold enrichment (6-mer frequency, TF over GST control). Moreover, in the experiment with ETV1, the binding signal was 1.22 fold enrichment (6-mer frequency, TF over GST control).
